# Results: PubChem BioAssay (EPA / NIEHS)
# Inconclusive results are not listed. Some structures have more than one record in an assay (separate samples or runs), and their calls can disagree. Active and inactive are the calls of the source. The calls were made as follows: active = hit-call score of the fitted dose curve at least 0.9, where 1 is the maximum; inconclusive = response in the unintended direction; inactive = score below 0.9.
# Biological target: human Phosphodiesterase 5 (PDE5), PDE5A (gene 8654) (UniProt O76074)
# Assay: NVS_ENZ_hPDE5: NovaScreen (NVS) Enzymatic Assay for human Phosphodiesterase 5 (PDE5) (AID 2283194)
# In short: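 Screening began in duplicate at 25 uM, with actives taken into concentration-response. Enzyme activity of recombinant PDE5 toward its substrate was measured at 1 h by fluorescence mobility-shift detection, relative to DMSO controls.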
Structure (SMILES),outcome,AC50
O=C(c1ccccc1)c1ccccc1,inactive,–
CCCCCC(C)OC(=O)COc1ccc(Cl)c2cccnc12 (stereo not given),inactive,–
CS(=O)(=O)c1ccc([C@@H](CC2CCCC2)C(=O)Nc2cnccn2)cc1Cl,–,8.2 µM (active)

# Biological target: human Phosphodiesterase 10 (PDE10), PDE10A (gene 10846) (UniProt Q9Y233)
# Sequence (Q9Y233 whole entry, looked up): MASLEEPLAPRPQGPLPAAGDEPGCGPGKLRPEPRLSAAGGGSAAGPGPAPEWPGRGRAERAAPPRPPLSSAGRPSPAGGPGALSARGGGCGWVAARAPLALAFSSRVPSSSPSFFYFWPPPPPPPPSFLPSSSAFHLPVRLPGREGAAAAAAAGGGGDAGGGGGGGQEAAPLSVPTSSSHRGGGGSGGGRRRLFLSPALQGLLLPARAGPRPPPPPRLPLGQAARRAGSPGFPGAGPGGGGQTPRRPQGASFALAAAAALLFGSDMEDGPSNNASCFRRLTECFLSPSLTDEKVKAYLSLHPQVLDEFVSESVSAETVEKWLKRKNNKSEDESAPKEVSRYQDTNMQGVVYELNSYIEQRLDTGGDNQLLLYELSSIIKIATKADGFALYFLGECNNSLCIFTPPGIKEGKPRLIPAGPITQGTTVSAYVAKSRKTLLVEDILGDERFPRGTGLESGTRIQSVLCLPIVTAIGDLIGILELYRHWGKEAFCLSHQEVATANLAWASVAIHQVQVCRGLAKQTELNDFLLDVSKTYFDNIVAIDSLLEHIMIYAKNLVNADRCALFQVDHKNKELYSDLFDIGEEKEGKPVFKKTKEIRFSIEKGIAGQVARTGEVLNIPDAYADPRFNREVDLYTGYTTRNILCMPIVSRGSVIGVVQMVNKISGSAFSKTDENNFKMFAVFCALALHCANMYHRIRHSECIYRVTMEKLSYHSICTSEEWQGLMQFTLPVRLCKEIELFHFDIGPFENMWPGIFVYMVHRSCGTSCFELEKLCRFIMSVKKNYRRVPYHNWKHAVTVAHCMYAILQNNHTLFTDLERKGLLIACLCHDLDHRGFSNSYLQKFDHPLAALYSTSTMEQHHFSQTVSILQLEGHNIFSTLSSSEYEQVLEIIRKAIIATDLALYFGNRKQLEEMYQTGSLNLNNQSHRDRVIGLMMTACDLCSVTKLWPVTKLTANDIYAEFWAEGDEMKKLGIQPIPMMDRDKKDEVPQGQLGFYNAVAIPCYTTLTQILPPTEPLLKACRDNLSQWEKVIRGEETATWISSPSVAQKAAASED
# Assay: NVS_ENZ_hPDE10: NovaScreen (NVS) Enzymatic Assay for human Phosphodiesterase 10 (PDE10) (AID 2283195)
# In short: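 Biochemical single-readout PDE10A assay, cell-free, extracted protein. Compounds first screened at 25 uM in duplicate, hits then titrated to 50 uM max. Activity measured after 1 h; loss-of-signal fitted against DMSO negative control.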
Structure (SMILES),outcome,AC50
CCCCCCCCCCCCCCCCCC[N+](C)(C)Cc1ccccc1,inactive,–
CCCCCCCCCCCCOS(=O)(=O)O,–,25 µM (active)
CCOC(OCC)C(=O)c1ccccc1,inactive,–
CC(=O)CC(C)C,inactive,–
O=C1OC2(c3ccccc31)c1cc(I)c(O)c(I)c1Oc1c2cc(I)c(O)c1I,inactive,–
CCCCCCCCC(C)=O,inactive,–
CCc1cccc(CC)c1NC(=O)C(=O)O,inactive,–
O=C(NO)c1ccccc1,inactive,7.2 µM (active)
CCC1CO1 (stereo not given),–,6.67 µM (active)
Clc1ccc(Nc2nnc(Cc3ccncc3)c3ccccc23)cc1,inactive,–
O=C(NCc1ncc(C(F)(F)F)cc1Cl)c1c(Cl)cccc1Cl,inactive,–
CCCC=O,inactive,–

# Biological target: human Phosphoinositide 3-kinase alpha (PI3Ka), PIK3CA (gene 5290) (UniProt P42336)
# Sequence (P42336 whole entry, looked up): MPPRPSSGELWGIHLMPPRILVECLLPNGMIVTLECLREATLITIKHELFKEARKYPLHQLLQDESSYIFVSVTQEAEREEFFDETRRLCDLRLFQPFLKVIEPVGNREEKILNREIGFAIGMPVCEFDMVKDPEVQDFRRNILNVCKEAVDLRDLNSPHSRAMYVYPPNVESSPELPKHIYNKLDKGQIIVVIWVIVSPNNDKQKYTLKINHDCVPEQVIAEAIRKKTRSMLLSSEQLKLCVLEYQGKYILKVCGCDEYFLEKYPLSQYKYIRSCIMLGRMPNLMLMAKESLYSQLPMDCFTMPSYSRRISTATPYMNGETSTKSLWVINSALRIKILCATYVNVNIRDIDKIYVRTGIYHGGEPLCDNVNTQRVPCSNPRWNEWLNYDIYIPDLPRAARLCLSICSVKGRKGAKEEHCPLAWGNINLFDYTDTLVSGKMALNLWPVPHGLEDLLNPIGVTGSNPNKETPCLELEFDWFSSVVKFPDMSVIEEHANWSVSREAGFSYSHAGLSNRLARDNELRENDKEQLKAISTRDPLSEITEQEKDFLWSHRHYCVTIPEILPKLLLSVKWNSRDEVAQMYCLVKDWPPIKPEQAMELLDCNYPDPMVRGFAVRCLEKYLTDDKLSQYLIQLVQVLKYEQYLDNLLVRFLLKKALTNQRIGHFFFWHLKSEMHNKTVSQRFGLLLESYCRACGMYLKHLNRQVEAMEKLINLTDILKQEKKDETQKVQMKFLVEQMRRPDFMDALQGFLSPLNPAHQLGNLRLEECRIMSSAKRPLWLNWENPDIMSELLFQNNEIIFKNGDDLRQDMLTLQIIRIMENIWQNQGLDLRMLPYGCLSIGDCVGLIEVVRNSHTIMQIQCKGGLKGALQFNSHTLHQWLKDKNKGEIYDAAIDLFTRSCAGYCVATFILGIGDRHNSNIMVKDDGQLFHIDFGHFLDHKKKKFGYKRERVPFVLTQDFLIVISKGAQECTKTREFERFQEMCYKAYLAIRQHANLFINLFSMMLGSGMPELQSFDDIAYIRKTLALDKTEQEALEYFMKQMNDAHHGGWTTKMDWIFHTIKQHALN
# Assay: NVS_ENZ_hPI3Ka: NovaScreen (NVS) Enzymatic Assay for human Phosphoinositide 3-kinase alpha (PI3Ka) (AID 2283196)
# In short: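 Fluorescence/mobility-shift readout of substrate conversion by recombinant enzyme, 1 h post-dosing. Primary screen in duplicate at 25 uM; actives (e.g. ≥30% inhibition) retested in singleton concentration-response, top concentration 50 uM.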
Structure (SMILES),outcome,AC50
CC(C)C=O,inactive,–
CCCCCCCCCCCCOS(=O)(=O)O,inactive,–
C=COC(=O)C(C)(C)CCCCCC,inactive,–
CCCCC(CC)C(=O)OCCOCCOCCOCCOC(=O)C(CC)CCCC (stereo not given),inactive,–
CCCCCCCCCCCC,inactive,–
CCN(CC)CC,inactive,–
O=C(NO)c1ccccc1,inactive,–
CCOCCOCC,inactive,–
NC(=NCCCCCCN=C(N)/N=C(\N)Nc1ccc(Cl)cc1)/N=C(\N)Nc1ccc(Cl)cc1,–,531 nM (active)
